According to ChEMBL document CHEMBL3988442, “University of Dundee, Small-Polar-MMV Screening Library” (2021):
Out of some 48,000 compounds screened, about 13,000 (27%) showed an effect of 50% or more. This is one part of the list.

test system: Wolbachia pipientis; assay: Anti-Wolbachia Cell-Based Screen; assay type: functional; design: scale not given: in the data most compounds retested in dose-response had high values; settings: 5 µM

Row | Compound | Percent Effect
1 | Cc1csc(C(C)(C)NCC(=O)N(C)Cc2ccc(C)o2)n1 | 102.3%
2 | CCN(CC)C(=O)CCNC(=O)c1ccccc1N1CCOCC1 | -16.45%
3 | Cc1ccc(-c2noc(C(C)(C)NS(C)(=O)=O)n2)cc1F | 124.7%
4 | Cc1ccc(O)c(C(=O)N2CCCC2CC(=O)c2cnn(C)c2)c1 (centres undefined) | -14.12%
5 | O=C(CSC1CCc2ccccc2NC1=O)NCCO (centres undefined) | -0.2821%
6 | CCc1cc(N[C@H](C(N)=O)C(C)C)n2nc(C)c(C)c2n1 | -4.879%
7 | Cc1noc(C)c1NC(=O)N1CCC(NC(=O)OC(C)(C)C)CC1 | -9.132%
8 | CC(C)N1CCC2(CCCN(c3nccc(C(F)(F)F)n3)C2)CC1.O=C(O)C(F)(F)F | -13.26%
9 | COCC(=O)N1CCC2(CCC2NS(=O)(=O)c2ccccc2)CC1 (centres undefined) | 2.757%
10 | c1ccc2c(c1)COC1(CCCC1)N2 | 105.5%
11 | CSc1ncccc1C(=O)N1CCC2(CC1)c1nc[nH]c1CCN2C | 9.792%
12 | COc1cccc(CN2CCCC(Nc3cccc(F)c3)C2)c1O (centres undefined) | -12.95%
13 | OCCOCc1n[nH]c2c1CN(Cc1cccs1)C2 | -8.945%
14 | CN(C)c1cc(CNC(=O)c2cc(Cl)ccn2)ccn1 | 157.2%
15 | Cc1cc(C)n(CC2CCCN2C(=O)CCCc2ccccn2)n1 (centres undefined) | -3.027%
16 | CC(C)(O)C1CCN(C(=O)Nc2nc(-c3ccccc3)ns2)CC1 | 6.519%
17 | CN(C)CCN1CC2(CCCN(c3ccc(Cl)cn3)C2)CCC1=O (centres undefined) | -8.264%
18 | O=C1C[C@@H]2CCN(Cc3ccccc3)C[C@@H]2CCN1c1ccccc1 | 1.893%
19 | CC(=O)N(Cc1ncc(C)o1)C1CCN(Cc2ccccc2C#N)C1 (centres undefined) | 110%
20 | CCOc1cccc2c1OCC(C(=O)NC(C)Cn1cccn1)=C2 (centres undefined) | -1.745%
21 | COc1cc(N2C[C@@H]3COC[C@]3(COc3ccccn3)C2)ncn1.O=C(O)C(F)(F)F.O=C(O)C(F)(F)F | 106%
22 | CCCN1CCN(C(=O)c2cccc3cccnc23)[C@H]2CS(=O)(=O)C[C@H]21 | -6.939%

Row | Compound | Percent Effect
23 | NCc1ccc(Oc2cccc(Cl)c2Cl)cc1 | -2.508%
24 | COCCn1ccc2ccc(C(=O)O)cc21 | 99.17%
25 | Cc1cnc(C(=O)N2C[C@H]3CC[C@@H]2CN(S(=O)(=O)N(C)C)C3)cn1 | -4.38%
26 | N#Cc1cccc(OCCN2CCCC(c3noc(C4CC4)n3)C2)c1 (centres undefined) | -47.81%
27 | Cc1cc2[nH]c(CN3CCOC(c4ccc(F)cc4)C3)cc(=O)n2n1 (centres undefined) | -0.7414%
28 | CSCCCN1CCCC(Cn2ccnc2)C1 (centres undefined) | 13.29%
29 | COCc1nc(C(=O)NS(=O)(=O)c2ccc(C)c(C)c2)cs1 | -2.372%
30 | CCC(=O)Nc1ccc2c(c1)C1(CCOCC1)CN2CCF.O=C(O)C(F)(F)F | 102.7%
31 | CC(=O)N1CCCC(c2ccc(CO)c(-c3c(C)noc3C)n2)C1 (centres undefined) | 98.56%
32 | O=C(NCCCn1cccn1)c1csc2c1CCCC2 | -1.067%
33 | Cn1cccc1C(=O)N1CCO[C@@H]2CN(Cc3ccco3)C[C@@H]2C1 | 74.97%
34 | N#Cc1nccnc1N1CCC(Cc2ccccc2)C1 (centres undefined) | -1.044%
35 | CC(NS(C)(=O)=O)C(=O)N(C)Cc1cnn(-c2ccc(F)cc2)c1 (centres undefined) | -5.663%
36 | Cc1nc(CN2CCc3ncnc(C4CCOC4)c3CC2)cs1.O=C(O)C(F)(F)F (centres undefined) | -5.983%
37 | Cc1cc(NCCc2c(C)n[nH]c2C)nc(-c2cccnc2)n1 | 90.29%
38 | COc1ccc(C2=CCN(C(=O)C3CCCN(C(N)=O)C3)CC2)cc1 (centres undefined) | 7.391%
39 | O=C(NCc1cnc2n1CCN(Cc1cccs1)C2)c1ccno1.O=C(O)C(F)(F)F | -34.76%
40 | COc1ccccc1OC1CN(C(=O)Cc2c(C)nc3ccccn23)C1 | -17.73%
41 | CC(=O)Nc1nc(-c2ccccc2)c[nH]1 | -21.73%
42 | O=C1OCCN1CC(=O)N1C[C@H]2CC[C@@H]1CN(C(=O)c1cccnc1)C2 | -9%
43 | O=C(CCNc1ncccn1)NCCOc1ccc2c(c1)CCC2 | 1.956%
44 | CCC(CC)c1cc(CNC(=O)N2CCC(CO)CC2)on1 | 3.231%

Row | Compound | Percent Effect
45 | CC(C)c1nc(CN2CCCCC2Cn2cncn2)cs1 (centres undefined) | 82.22%
46 | CCOCc1nc2c(c(N(C)Cc3ccsc3)n1)CCNCC2 | -15.95%
47 | CN(C)c1cnnc(N2CCN(C(=O)Cc3ccccc3)CC2)c1 | 6.121%
48 | COC(=O)N1CCN(Cc2ccccc2Cl)CC1 | 0.9968%
49 | Cc1oc(-c2cccs2)nc1C(=O)N1CCCC1Cn1cccn1 (centres undefined) | 103.5%
50 | O=c1cc(CNCc2ccc3c(c2)OCO3)nc2ccc(Br)cn12 | 115.5%
51 | O=C(O)C(F)(F)F.O=C([C@@H]1COC[C@H]2CN(C3CCOCC3)C[C@H]21)N1CCCCO1 | -37.74%
52 | COCCC1(CNC(=O)NCC2CCCN(C)C2)CCCC1 (centres undefined) | 2.707%
53 | CC(C)C[C@H](NC(=O)c1cc(-c2cccn2C)n[nH]1)C(N)=O | 6.399%
54 | Fc1cnc(N2CC[C@@H]3O[C@@H](COCc4ccccn4)CC[C@@H]32)nc1.O=C(O)C(F)(F)F.O=C(O)C(F)(F)F | -20.87%
55 | CC(C)(C)c1ncc(C(=O)N2CCN(C(=O)c3ccc[nH]3)CC2)c(O)n1 | -10.28%
56 | CC(C)CCc1nc(CN2CCOC(Cn3cncn3)C2)cs1 (centres undefined) | 124.3%
57 | CCn1nnnc1-c1cccc(NC(=O)CCOC(C)C)c1 | 1.671%
58 | CSc1ccc(OC(C)C(=O)Nc2cc(C)n[nH]2)cc1 (centres undefined) | -10.9%
59 | Cc1cc(=O)[nH]c(CCNC(=O)C(c2ccc(F)cc2)N(C)C)n1 (centres undefined) | 1.632%
60 | Cc1nc(CN2CCN(C(=O)c3c(C)noc3C)CC2)cs1 | -5.34%
61 | CC(C)c1ccc(CC2(C)Cc3cc(CC(=O)O)ccc3O2)cc1 (centres undefined) | 103.5%
62 | Cc1ccc(CN2CCC3(CC(C(=O)NCC4CC4)=NO3)C2)cc1C (centres undefined) | 21.96%
63 | O=C(c1ccc[nH]1)N1CCN(C(c2ccccc2)C(F)(F)F)CC1 (centres undefined) | -1.01%
64 | CC(C)(C#N)c1ccc(NS(=O)(=O)CC2CCCCO2)cc1 (centres undefined) | -23.28%
